In ChEMBL document CHEMBL2218924, “A broad activity screen in support of a chemogenomic map for kinase signalling research and drug discovery” (Biochem J, 2013):

How the values were obtained:
[1] = target: T1, Ephrin type-A receptor 3 (Homo sapiens) (UniProt P29320); settings: at 10 µM
T1 sequence (whole entry): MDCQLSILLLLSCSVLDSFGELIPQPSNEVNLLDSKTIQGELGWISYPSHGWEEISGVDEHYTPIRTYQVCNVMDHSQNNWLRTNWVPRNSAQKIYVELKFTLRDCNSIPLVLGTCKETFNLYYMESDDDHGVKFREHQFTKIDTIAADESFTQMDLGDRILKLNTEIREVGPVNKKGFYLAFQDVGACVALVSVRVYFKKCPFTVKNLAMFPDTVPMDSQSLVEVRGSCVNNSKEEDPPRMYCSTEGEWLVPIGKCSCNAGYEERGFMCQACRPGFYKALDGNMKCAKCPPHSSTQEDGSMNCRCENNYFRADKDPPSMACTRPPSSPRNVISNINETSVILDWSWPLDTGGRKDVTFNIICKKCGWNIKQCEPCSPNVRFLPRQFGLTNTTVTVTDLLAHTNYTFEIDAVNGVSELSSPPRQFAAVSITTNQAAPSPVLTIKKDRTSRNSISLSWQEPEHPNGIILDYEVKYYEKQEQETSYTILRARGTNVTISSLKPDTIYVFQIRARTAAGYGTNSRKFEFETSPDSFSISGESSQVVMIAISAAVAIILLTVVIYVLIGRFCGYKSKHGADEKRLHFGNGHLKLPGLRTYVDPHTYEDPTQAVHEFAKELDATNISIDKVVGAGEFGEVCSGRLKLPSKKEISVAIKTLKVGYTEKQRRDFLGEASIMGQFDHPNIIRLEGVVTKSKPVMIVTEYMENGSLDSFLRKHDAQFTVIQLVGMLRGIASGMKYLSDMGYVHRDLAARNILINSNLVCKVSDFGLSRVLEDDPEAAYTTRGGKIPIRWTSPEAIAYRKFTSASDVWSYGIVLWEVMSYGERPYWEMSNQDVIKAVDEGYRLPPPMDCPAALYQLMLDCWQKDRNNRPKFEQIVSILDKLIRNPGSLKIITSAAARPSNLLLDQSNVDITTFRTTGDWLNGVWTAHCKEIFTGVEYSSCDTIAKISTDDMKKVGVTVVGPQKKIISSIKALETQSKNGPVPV

[2] = target: Ephrin type-A receptor 4 (Homo sapiens) (UniProt P54764); settings: at 1 µM
[3] = target: Ephrin type-A receptor 4 (Homo sapiens) (UniProt P54764); settings: at 10 µM
[4] = target: Ephrin type-A receptor 5 (Homo sapiens) (UniProt P54756); settings: at 1 µM
[5] = target: Ephrin type-A receptor 5 (Homo sapiens) (UniProt P54756); settings: at 10 µM
[6] = target: Ephrin type-A receptor 7 (Homo sapiens) (UniProt Q15375); settings: at 1 µM
[7] = target: Ephrin type-A receptor 7 (Homo sapiens) (UniProt Q15375); settings: at 10 µM
[8] = target: T2, Ephrin type-A receptor 8 (Homo sapiens) (UniProt P29322); settings: at 1 µM
T2 sequence (whole entry): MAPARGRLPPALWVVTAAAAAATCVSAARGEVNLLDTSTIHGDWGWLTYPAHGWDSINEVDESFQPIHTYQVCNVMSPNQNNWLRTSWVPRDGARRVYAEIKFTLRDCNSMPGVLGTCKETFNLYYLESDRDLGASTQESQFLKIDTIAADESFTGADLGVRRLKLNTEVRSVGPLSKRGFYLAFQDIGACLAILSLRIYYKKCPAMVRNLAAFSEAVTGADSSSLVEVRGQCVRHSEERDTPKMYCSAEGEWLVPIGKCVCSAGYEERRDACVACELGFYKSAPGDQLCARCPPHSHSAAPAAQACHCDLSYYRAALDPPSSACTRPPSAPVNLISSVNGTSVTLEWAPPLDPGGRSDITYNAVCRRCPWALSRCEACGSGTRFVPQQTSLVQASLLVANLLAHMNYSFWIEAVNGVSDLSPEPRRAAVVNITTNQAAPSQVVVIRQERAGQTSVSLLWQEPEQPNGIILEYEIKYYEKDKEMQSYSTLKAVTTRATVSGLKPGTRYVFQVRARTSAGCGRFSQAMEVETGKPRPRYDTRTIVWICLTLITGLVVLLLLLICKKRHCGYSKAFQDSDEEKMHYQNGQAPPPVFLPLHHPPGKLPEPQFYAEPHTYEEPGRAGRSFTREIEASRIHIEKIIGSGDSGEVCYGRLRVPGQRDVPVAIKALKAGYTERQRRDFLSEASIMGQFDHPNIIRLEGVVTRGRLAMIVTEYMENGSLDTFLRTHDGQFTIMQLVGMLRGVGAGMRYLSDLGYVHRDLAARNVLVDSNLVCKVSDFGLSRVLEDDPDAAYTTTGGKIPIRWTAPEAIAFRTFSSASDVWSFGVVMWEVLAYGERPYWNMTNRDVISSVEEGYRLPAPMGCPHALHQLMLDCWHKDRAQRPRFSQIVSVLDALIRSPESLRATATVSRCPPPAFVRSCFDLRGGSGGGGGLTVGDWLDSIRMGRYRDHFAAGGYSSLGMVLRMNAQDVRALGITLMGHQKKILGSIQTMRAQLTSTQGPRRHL

[9] = target: T2, Ephrin type-A receptor 8 (Homo sapiens); settings: at 10 µM
[10] = target: T3, Ephrin type-B receptor 1 (Homo sapiens) (UniProt P54762); settings: at 1 µM
T3 sequence (whole entry): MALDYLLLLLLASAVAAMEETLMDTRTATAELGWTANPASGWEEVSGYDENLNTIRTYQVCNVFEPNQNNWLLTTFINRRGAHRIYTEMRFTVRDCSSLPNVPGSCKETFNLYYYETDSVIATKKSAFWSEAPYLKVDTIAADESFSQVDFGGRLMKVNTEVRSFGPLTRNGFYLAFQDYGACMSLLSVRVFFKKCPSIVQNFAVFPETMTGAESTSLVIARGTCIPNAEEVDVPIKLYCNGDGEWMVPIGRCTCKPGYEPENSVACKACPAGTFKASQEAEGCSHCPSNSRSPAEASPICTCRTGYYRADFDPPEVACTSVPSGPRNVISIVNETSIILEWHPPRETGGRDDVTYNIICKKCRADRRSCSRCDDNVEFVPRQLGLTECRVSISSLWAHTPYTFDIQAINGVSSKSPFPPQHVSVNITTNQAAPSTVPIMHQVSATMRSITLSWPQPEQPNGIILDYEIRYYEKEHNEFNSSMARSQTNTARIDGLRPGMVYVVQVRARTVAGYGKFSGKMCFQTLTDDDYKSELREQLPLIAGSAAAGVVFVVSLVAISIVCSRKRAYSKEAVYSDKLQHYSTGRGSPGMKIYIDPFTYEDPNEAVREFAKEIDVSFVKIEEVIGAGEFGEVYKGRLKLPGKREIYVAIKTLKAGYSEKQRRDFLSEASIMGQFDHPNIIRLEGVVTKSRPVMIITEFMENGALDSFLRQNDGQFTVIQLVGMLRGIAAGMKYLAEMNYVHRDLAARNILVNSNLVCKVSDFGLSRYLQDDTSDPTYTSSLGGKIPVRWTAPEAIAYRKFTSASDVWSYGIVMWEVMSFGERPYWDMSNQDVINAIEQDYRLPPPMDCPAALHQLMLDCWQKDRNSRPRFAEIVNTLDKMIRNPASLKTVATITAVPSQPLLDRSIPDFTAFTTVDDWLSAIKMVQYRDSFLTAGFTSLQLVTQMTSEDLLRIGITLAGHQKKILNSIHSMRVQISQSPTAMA

[11] = target: T3, Ephrin type-B receptor 1 (Homo sapiens); settings: at 10 µM
[12] = target: T4, Ephrin type-B receptor 2 (Homo sapiens) (UniProt P29323); settings: at 1 µM
T4 sequence (whole entry): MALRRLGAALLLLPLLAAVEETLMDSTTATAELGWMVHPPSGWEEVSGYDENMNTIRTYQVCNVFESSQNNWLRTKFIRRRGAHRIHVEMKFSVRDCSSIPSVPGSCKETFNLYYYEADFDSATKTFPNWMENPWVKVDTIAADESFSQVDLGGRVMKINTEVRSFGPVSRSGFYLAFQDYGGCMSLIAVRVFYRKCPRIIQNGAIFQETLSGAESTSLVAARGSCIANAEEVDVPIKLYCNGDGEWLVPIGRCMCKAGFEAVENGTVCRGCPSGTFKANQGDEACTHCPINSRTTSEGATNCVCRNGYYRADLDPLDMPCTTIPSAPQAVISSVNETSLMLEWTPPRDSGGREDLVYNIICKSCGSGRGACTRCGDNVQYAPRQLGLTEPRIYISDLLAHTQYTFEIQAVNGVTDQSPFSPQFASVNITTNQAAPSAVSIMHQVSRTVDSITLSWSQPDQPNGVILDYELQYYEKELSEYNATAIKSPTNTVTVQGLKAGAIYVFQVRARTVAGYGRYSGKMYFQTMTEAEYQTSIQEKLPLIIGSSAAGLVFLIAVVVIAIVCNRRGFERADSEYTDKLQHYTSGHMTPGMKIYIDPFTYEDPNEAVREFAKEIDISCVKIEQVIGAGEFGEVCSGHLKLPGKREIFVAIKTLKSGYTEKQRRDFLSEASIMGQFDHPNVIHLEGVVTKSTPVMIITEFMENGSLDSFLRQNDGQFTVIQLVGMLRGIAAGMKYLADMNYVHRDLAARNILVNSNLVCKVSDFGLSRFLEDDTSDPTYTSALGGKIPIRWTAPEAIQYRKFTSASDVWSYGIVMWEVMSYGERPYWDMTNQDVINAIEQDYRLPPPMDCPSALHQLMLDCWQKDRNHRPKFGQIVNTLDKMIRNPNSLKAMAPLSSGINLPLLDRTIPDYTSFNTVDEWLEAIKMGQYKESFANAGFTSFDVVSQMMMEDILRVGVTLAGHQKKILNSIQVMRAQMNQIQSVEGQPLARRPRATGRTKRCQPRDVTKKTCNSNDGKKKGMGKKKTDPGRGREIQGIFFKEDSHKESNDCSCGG

[13] = target: T4, Ephrin type-B receptor 2 (Homo sapiens); settings: at 10 µM
[14] = target: Receptor tyrosine-protein kinase erbB-4 (Homo sapiens) (UniProt Q15303); settings: at 10 µM
[15] = target: Focal adhesion kinase 1 (Homo sapiens) (UniProt Q05397); settings: at 1 µM

Sequence of Ephrin type-A receptor 7 (Homo sapiens) (Q15375 28-998 limits assumed): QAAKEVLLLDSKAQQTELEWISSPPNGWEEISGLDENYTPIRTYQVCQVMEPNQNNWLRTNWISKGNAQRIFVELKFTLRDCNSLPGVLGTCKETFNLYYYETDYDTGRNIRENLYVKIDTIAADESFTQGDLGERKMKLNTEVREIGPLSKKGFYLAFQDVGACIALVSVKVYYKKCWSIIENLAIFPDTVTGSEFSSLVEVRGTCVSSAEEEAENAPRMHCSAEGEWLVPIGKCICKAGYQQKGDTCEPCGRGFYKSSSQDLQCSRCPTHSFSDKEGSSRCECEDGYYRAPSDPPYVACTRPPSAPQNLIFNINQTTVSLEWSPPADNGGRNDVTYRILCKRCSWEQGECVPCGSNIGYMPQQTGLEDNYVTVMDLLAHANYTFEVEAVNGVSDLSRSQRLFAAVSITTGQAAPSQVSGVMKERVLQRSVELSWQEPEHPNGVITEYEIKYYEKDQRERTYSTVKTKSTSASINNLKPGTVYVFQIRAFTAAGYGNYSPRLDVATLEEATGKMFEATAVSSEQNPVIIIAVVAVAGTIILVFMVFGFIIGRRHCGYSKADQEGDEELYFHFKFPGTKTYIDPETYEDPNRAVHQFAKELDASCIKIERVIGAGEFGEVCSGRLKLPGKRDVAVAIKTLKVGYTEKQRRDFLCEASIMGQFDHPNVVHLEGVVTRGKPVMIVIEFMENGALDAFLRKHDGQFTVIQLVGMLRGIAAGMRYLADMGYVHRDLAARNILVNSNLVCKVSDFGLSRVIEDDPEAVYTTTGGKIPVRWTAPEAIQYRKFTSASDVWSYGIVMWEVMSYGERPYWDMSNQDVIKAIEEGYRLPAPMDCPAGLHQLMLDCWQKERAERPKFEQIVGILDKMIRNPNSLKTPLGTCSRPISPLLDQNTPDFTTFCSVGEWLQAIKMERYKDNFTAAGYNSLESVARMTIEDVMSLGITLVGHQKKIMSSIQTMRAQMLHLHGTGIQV
Sequence of Ephrin type-A receptor 5 (Homo sapiens) (P54756 whole entry): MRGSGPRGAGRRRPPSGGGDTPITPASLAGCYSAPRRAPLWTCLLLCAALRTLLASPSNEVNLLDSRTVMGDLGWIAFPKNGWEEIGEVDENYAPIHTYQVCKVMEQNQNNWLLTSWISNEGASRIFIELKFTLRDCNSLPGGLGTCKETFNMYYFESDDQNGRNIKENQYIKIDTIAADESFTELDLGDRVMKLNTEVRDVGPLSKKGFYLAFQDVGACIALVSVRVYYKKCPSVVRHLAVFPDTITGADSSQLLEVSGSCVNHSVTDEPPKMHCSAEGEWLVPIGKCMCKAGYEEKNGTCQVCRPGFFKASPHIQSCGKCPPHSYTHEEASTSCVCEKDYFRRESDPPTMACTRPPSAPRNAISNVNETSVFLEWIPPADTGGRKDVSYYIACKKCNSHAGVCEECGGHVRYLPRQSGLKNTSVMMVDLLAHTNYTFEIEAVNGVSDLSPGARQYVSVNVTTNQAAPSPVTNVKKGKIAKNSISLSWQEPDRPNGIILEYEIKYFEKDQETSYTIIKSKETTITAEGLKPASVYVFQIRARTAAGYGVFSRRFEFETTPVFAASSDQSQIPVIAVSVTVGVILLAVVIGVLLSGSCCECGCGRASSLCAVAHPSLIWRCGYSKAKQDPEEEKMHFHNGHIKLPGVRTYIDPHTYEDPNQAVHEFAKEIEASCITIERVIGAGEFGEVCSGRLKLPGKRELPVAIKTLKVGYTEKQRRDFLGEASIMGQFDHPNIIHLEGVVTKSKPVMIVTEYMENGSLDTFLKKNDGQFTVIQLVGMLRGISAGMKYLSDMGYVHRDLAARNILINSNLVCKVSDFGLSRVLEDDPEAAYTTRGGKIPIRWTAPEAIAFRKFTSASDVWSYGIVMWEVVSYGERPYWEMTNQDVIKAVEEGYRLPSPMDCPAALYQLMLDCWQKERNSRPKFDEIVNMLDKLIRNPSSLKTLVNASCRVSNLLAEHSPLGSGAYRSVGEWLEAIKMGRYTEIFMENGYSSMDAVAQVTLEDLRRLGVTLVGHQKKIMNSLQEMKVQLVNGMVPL
Sequence of Ephrin type-A receptor 4 (Homo sapiens) (P54764 whole entry): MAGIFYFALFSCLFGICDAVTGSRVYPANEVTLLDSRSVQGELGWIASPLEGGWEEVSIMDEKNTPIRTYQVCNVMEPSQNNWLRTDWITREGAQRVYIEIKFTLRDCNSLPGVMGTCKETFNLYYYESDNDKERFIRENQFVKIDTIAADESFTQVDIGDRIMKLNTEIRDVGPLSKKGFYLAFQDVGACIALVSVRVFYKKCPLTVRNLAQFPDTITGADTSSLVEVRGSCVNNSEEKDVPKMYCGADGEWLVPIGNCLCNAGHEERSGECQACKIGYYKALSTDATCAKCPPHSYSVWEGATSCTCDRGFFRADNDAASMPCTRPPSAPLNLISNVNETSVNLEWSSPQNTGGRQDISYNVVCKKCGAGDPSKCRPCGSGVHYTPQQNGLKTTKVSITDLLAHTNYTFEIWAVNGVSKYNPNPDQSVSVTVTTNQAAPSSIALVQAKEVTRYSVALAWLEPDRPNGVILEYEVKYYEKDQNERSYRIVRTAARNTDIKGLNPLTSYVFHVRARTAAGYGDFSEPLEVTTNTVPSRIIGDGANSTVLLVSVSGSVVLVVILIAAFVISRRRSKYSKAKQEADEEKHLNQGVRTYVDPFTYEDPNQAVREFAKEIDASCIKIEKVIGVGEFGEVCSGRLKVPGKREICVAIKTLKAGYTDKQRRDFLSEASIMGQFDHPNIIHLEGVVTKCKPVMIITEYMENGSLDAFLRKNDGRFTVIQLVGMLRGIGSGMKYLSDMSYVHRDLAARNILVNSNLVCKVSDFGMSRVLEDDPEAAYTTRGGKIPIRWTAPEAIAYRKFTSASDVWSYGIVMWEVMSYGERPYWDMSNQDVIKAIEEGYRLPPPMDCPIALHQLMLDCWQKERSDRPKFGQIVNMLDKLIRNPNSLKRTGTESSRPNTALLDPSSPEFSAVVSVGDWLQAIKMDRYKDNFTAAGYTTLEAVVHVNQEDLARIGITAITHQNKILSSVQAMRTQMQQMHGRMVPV
Sequence of Receptor tyrosine-protein kinase erbB-4 (Homo sapiens) (Q15303 whole entry): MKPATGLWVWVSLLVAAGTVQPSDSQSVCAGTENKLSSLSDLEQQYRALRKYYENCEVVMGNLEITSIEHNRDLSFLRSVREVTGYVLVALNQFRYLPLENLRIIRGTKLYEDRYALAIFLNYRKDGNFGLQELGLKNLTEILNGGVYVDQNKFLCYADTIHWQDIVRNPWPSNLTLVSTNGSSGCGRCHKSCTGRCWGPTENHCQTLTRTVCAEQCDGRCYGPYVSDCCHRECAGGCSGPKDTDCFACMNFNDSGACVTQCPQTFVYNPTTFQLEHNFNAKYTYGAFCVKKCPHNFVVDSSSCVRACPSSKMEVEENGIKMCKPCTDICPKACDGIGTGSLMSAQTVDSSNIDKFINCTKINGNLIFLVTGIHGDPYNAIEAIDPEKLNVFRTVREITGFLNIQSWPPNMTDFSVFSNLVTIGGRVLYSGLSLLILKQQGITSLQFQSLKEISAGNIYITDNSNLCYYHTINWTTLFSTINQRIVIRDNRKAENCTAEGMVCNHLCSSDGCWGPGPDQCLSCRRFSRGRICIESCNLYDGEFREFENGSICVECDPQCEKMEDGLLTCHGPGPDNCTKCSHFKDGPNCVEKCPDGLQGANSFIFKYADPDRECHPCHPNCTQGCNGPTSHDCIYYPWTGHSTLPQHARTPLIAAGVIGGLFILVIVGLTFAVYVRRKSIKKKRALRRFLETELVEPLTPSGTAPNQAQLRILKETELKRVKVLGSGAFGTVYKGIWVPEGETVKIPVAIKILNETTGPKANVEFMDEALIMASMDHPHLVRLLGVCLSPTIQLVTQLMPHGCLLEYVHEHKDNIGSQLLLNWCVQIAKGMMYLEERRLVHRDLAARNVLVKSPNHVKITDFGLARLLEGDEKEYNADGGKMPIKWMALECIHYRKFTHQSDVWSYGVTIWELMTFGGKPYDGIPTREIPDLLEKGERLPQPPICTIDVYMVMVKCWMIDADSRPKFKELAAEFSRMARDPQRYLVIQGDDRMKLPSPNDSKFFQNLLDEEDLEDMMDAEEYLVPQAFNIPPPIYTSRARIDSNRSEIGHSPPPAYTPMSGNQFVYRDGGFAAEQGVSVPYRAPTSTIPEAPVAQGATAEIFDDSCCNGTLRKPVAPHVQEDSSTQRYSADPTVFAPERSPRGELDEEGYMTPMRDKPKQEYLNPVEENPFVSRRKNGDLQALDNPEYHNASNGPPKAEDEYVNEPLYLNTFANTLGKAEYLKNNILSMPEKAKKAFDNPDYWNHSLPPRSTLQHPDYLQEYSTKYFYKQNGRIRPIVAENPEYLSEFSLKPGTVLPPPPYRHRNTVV

## COc1cc2nccc(Oc3ccc(NC(=O)Nc4cc(C)on4)c(Cl)c3)c2cc1OC
[1]
  residual activity: 0%
[2]
  residual activity: 26%
[3]
  residual activity: 3%
[4]
  residual activity: 2%
[5]
  residual activity: 7%
[6]
  residual activity: 6%
[7]
  residual activity: 1%
[8]
  residual activity: 1%
[9]
  residual activity: 1%
[10]
  residual activity: 1%
[11]
  residual activity: -1%
[12]
  residual activity: -2%
[13]
  residual activity: -1%
[14]
  residual activity: 75%
[15]
  residual activity: 96%
